Assay results taken from PubChem BioAssay (NCATS).
Values joined by “and” are separate entries in the source; they are usually repeats but may differ in a detail not shown here. Identical values can stand only once. Records with an inconclusive call do not appear. Active and inactive are the calls of the source. Unless noted, calls come from the whole dose curve; as a rule, active = well fitted curve in the direction sought with a large enough effect; inconclusive = small, poorly fitted or top-dose-only effect, or another doubt; inactive = no such curve, though single readings can be large; an effect the other way counts as inactive or inconclusive.

Assays:
Hek293T = assay: Primary qHTS to identify gynecologic anti-cancer compounds using libraries of approved drugs and bioactive compounds (AID 1345084); details: Gynecologic cancer cell panel viability, ATPlite luminescence, 48 h, control line for the selectivity index; series mostly up to 57.5 µM; note: % is set by controls: 0 for no effect and ±100 for the full control effect; nearly all actives have a fitted effect of over 55% in size
Method in brief: (§1)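 Five-concentration response, 48 h; readout is ATP-driven luciferase luminescence.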

JEG-3 = assay: as above; details: Gynecologic cancer cell panel viability, ATPlite luminescence, 48 h; series mostly up to 57.5 µM
Method in brief: as §1

OV90 = assay: as above; details: Gynecologic cancer cell panel viability, ATPlite luminescence, 48 h; series mostly up to 57.5 µM
Method in brief: as §1

PA-1 = assay: as above; details: Gynecologic cancer cell panel viability, ATPlite luminescence, 48 h; series mostly up to 57.5 µM
Method in brief: as §1

SKOV3 = assay: as above; details: Gynecologic cancer cell panel viability, ATPlite luminescence, 48 h; series mostly up to 57.5 µM
Method in brief: as §1

Tov-21-G = assay: as above; details: Gynecologic cancer cell panel viability, ATPlite luminescence, 48 h; series mostly up to 57.5 µM
Method in brief: as §1

Tov112D = assay: as above; details: Gynecologic cancer cell panel viability, ATPlite luminescence, 48 h; series mostly up to 57.5 µM
Method in brief: as §1

[1] = Drug repurposing screens with cells derived from glioblastoma tumor samples (AID 1345199); details: GBM patient neurospheres viability, ATP luminescence, 48 h; note: % is set by controls: 0 for no effect and ±100 for the full control effect; nearly all actives have a fitted effect of over 40% in size
Method in brief: (§2)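 Primary testing used CD133+ neurospheres from four GBM patients, seven concentrations, 48 h exposure and ATP-based viability; confirmation added three slower-growing patient lines.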

[2] = target: Nuclear receptor subfamily 1 group I member 2 (Rattus norvegicus) (UniProt Q9R1A7); assay: qHTS assay for small molecule activators of the rat pregnane X receptor (rPXR) signaling pathway (AID 651751; call rule not given here; note: 0% is about no effect); details: rPXR reporter cells, luciferase (One-Glo), 24 h
astro = assay: Drug repurposing screens with cells derived from glioblastoma tumor samples (AID 1345199); details: viability, ATP luminescence, 48 h; series mostly up to 45.9 µM; note: % is set by controls: 0 for no effect and ±100 for the full control effect; nearly all actives have a fitted effect of over 40% in size
Method in brief: as §2

[3] = qHTS assay for small molecule activators of the human pregnane X receptor (PXR) signaling pathway (AID 720659; call rule not given here; note: 0% is about no effect)
[4] = at 45.9 µM (top of the series), tumour line B
[5] = at 45.9 µM (top of the series), tumour line D
[6] = at 46 µM (top of the series), tumour line A
[7] = at 46.1 µM (top of the series), tumour line C
[8] = at 20 µM (top of the series), tumour line C
[9] = at 21.2 µM (top of the series), tumour line B
[10] = at 21.2 µM (top of the series), tumour line D
[11] = at 21.3 µM (top of the series), tumour line A

Chain of Nuclear receptor subfamily 1 group I member 2 (Rattus norvegicus) (Q9R1A7 whole entry, looked up): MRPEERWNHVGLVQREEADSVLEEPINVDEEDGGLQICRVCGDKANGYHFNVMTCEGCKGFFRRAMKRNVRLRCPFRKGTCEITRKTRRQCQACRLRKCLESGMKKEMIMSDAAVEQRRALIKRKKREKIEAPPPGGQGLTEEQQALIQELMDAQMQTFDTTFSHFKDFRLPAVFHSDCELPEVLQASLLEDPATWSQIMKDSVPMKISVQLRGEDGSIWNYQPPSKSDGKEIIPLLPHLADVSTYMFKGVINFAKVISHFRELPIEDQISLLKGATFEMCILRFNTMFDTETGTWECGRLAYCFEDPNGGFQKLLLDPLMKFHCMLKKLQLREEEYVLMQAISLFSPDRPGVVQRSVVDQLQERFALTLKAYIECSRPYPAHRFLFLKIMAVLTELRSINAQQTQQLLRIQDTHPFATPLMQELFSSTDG

CC1=NN(c2ccccc2)C(=O)C1
inactive: Potency (Hek293T) | Potency (JEG-3) | Potency (OV90) | Potency (PA-1) | Potency (SKOV3) | Potency (Tov-21-G) | Potency (Tov112D) | activity, negative = cell killing [1, 4] -3.42% | activity, negative = cell killing [1, 5] -8.39% | activity, negative = cell killing [1, 6] -29.7% | activity, negative = cell killing [1, 7] -6.42% | max response [2] 3.89% and 0.779%

COc1ccc2c(c1)c(CC(=O)OCC(=O)O)c(C)n2C(=O)c1ccc(Cl)cc1
inactive: Potency (Hek293T) | Potency (JEG-3) | Potency (OV90) | Potency (PA-1) | Potency (SKOV3) | Potency (Tov-21-G) | Potency (Tov112D) | activity, negative = cell killing [1, 4] -1.02% | activity, negative = cell killing [1, 5] -7.57% | activity, negative = cell killing [1, 7] 8.41% | Potency (astro)

CCn1cc(C(=O)O)c(=O)c2cc(F)c(N3CCNCC3)nc21
inactive: Potency (Hek293T) | Potency (JEG-3) | Potency (OV90) | Potency (PA-1) | Potency (SKOV3) | Potency (Tov-21-G) | Potency (Tov112D) | activity, negative = cell killing [1, 8] -1.66% | activity, negative = cell killing [1, 9] -1.31% | activity, negative = cell killing [1, 10] -17.3% | activity, negative = cell killing [1, 11] -3.28% | Potency (astro)

Cc1cc(NS(=O)(=O)c2ccc(N)cc2)no1
inactive: Potency (Hek293T) | Potency (JEG-3) | Potency (OV90) | Potency (PA-1) | Potency (SKOV3) | Potency (Tov-21-G) | Potency (Tov112D) | activity, negative = cell killing [1, 4] 0.277% | activity, negative = cell killing [1, 5] -26.8% | activity, negative = cell killing [1, 6] -6.57% | activity, negative = cell killing [1, 7] 7.15% | Potency (astro) | max response [2] 3.86% | outcome [3]

CNS(=O)(=O)CCc1ccc2[nH]cc(C3CCN(C)CC3)c2c1
inactive: Potency (Hek293T) | Potency (JEG-3) | Potency (OV90) | Potency (PA-1) | Potency (SKOV3) | Potency (Tov-21-G) | Potency (Tov112D) | activity, negative = cell killing [1, 4] -8.38% | activity, negative = cell killing [1, 5] 2.37% | activity, negative = cell killing [1, 7] 9.59% | Potency (astro)

CO[C@@H]1[C@@H](OC(N)=O)[C@@H](O)[C@H](Oc2ccc3c(O)c(NC(=O)c4ccc(O)c(CC=C(C)C)c4)c(=O)oc3c2C)OC1(C)C
inactive: Potency (Hek293T) | Potency (JEG-3) | Potency (OV90) | Potency (PA-1) | Potency (SKOV3) | Potency (Tov-21-G) | Potency (Tov112D) | activity, negative = cell killing [1, 8] -4.06% | activity, negative = cell killing [1, 9] -5.36% | activity, negative = cell killing [1, 10] -2.99% | activity, negative = cell killing [1, 11] -27.7% | Potency (astro)

NC(=O)c1cccnc1
inactive: Potency (Hek293T) | Potency (JEG-3) | Potency (OV90) | Potency (PA-1) | Potency (SKOV3) | Potency (Tov-21-G) | Potency (Tov112D) | activity, negative = cell killing [1, 4] -7.44% | activity, negative = cell killing [1, 5] -0.242% | activity, negative = cell killing [1, 6] -16% | activity, negative = cell killing [1, 7] 4.44% | Potency (astro)

Cc1nnc(C(=O)NC(C)(C)c2nc(C(=O)NCc3ccc(F)cc3)c(O)c(=O)n2C)o1
inactive: Potency (Hek293T) | Potency (JEG-3) | Potency (OV90) | Potency (PA-1) | Potency (SKOV3) | Potency (Tov-21-G) | Potency (Tov112D) | activity, negative = cell killing [1, 4] 5.76% | activity, negative = cell killing [1, 5] -4.7% | activity, negative = cell killing [1, 6] -16.1% | activity, negative = cell killing [1, 7] 13.1% | Potency (astro)

O=P(O)(O)C(O)(Cc1cccnc1)P(=O)(O)O
inactive: Potency (Hek293T) | Potency (JEG-3) | Potency (OV90) | Potency (PA-1) | Potency (SKOV3) | Potency (Tov-21-G) | Potency (Tov112D) | activity, negative = cell killing [1, 4] -9.54% | activity, negative = cell killing [1, 5] -7.26% | activity, negative = cell killing [1, 7] 2.44% | Potency (astro)

Nc1ccc(S(=O)(=O)Nc2ccccn2)cc1
inactive: Potency (Hek293T) | Potency (JEG-3) | Potency (OV90) | Potency (PA-1) | Potency (SKOV3) | Potency (Tov-21-G) | Potency (Tov112D) | activity, negative = cell killing [1, 8] -7.01% | activity, negative = cell killing [1, 9] 0.146% | activity, negative = cell killing [1, 10] 5.31% | activity, negative = cell killing [1, 11] -9.41% | Potency (astro)

COc1cnc(NS(=O)(=O)c2ccc(N)cc2)nc1
inactive: Potency (Hek293T) | Potency (JEG-3) | Potency (OV90) | Potency (PA-1) | Potency (SKOV3) | Potency (Tov-21-G) | Potency (Tov112D) | activity, negative = cell killing [1, 8] -10.8% | activity, negative = cell killing [1, 9] -19.1% | activity, negative = cell killing [1, 10] -2.41% | activity, negative = cell killing [1, 11] -32% | Potency (astro)

N[C@@H](C(=O)N[C@@H]1C(=O)N2C(C(=O)O)=C(Cl)CS[C@H]12)c1ccccc1
inactive: activity change, negative = cytotoxicity (Hek293T) 4.98% [at 11.6 µM] | activity change, negative = cytotoxicity (JEG-3) 1.47% [at 11.6 µM] | activity change, negative = cytotoxicity (OV90) 0.914% [at 11.6 µM] | activity change, negative = cytotoxicity (PA-1) 14.4% [at 11.6 µM] | activity change, negative = cytotoxicity (SKOV3) 12.2% [at 11.6 µM] | activity change, negative = cytotoxicity (Tov-21-G) 0.747% [at 11.6 µM] | activity change, negative = cytotoxicity (Tov112D) 2.46% [at 11.6 µM] | activity, negative = cell killing [1, 4] -8.97% | activity, negative = cell killing [1, 5] 11.2% | activity, negative = cell killing [1, 7] 7.75% | Potency (astro)

OC(Cn1cncn1)(Cn1cncn1)c1ccc(F)cc1F
inactive: Potency (Hek293T) | Potency (JEG-3) | Potency (OV90) | Potency (PA-1) | Potency (SKOV3) | Potency (Tov-21-G) | Potency (Tov112D) | activity, negative = cell killing [1, 4] -6.67% | activity, negative = cell killing [1, 5] -19.6% | activity, negative = cell killing [1, 6] -17.5% | activity, negative = cell killing [1, 7] -6.89% | max response [2] 4.95%

NCCCC(O)(P(=O)(O)O)P(=O)(O)O
inactive: Potency (Hek293T) | Potency (JEG-3) | Potency (OV90) | Potency (PA-1) | Potency (SKOV3) | Potency (Tov-21-G) | Potency (Tov112D) | activity, negative = cell killing [1, 4] -8.76% | activity, negative = cell killing [1, 5] 1.9% | activity, negative = cell killing [1, 6] -6.09% | activity, negative = cell killing [1, 7] -10.2% | Potency (astro)

COCCCOc1cc(C[C@@H](C[C@H](N)[C@@H](O)C[C@H](C(=O)NCC(C)(C)C(N)=O)C(C)C)C(C)C)ccc1OC
inactive: Potency (Hek293T) | Potency (JEG-3) | Potency (OV90) | Potency (PA-1) | Potency (SKOV3) | Potency (Tov-21-G) | Potency (Tov112D) | activity, negative = cell killing [1, 4] 9.07% | activity, negative = cell killing [1, 5] 12.6% | activity, negative = cell killing [1, 7] 3% | Potency (astro)

CCCc1cc(C(N)=S)ccn1
inactive: Potency (Hek293T) | Potency (JEG-3) | Potency (OV90) | Potency (PA-1) | Potency (SKOV3) | Potency (Tov-21-G) | Potency (Tov112D) | activity, negative = cell killing [1, 4] -7.71% | activity, negative = cell killing [1, 5] -14.3% | activity, negative = cell killing [1, 7] 5.43% | Potency (astro)
